PLAP act – PLAP enzyme activators, biochemical, luminescence, HTS; Alkaline phosphatase, placental type (Homo sapiens), P05187; purified PLAP enzyme, luminescent substrate read-out; hits give high values; activation fold at 20 µM; hit rate 1.2% among 96,000; in the data active = activation fold above about 2
Target sequence (P05187 whole entry, looked up): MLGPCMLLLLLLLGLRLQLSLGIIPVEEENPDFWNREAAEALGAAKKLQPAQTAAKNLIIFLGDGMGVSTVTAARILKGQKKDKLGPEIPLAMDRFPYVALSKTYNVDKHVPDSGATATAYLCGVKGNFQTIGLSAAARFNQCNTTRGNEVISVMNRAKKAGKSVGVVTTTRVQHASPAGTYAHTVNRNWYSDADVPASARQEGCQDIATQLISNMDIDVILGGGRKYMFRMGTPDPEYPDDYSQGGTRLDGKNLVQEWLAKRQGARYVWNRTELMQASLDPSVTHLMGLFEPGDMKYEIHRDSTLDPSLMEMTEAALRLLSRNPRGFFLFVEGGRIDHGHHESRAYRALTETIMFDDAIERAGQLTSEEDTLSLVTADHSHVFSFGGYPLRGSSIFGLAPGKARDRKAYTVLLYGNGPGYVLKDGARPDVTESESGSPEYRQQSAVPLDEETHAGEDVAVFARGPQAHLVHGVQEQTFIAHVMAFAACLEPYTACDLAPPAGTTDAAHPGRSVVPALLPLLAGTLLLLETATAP
CYP2C19 activ – human CYP2C19 activators, primary screen, biochemical, luminescence | Cytochrome P450 2C19 (Homo sapiens), P33261 | recombinant CYP2C19, luciferin-H EGE luminescence; hits give high values; 0 = fully inhibited enzyme, 1 = untreated enzyme | activation factor at 5 µM | 96,000 tested, under 10 active;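 active = activation factor of at least 2 at 5 µM in the primary screen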;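 also: 0 = wells with 2.5 mM tranylcypromine and 1 = vehicle-only wells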
CYP2C9 activ – human CYP2C9 activators, primary screen, biochemical, luminescence | AID 1024, 2008 | recombinant CYP2C9, luciferin-H conversion; hits give high values; factor 1 = untreated enzyme, 0 = blocked | activation factor at 5 µM | hit rate 1.4% among 96,000;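 active = activation factor of 2 or more for CYP2C9 at a 5 µM dose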;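 also: 0 = sulfaphenazole-blocked wells and 1 = vehicle-only wells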
CYP2C9 inhib – blockers of cytochrome P450 2C9 activity – biochemical, luminescence, ADME assay, primary screen; CYP2C9 Supersomes, luciferin-H conversion; AID 777, 2007; inhibition, % at 5 µM; P11712; hit rate 20% among 96,000;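 active = blocking of liver enzyme CYP2C9 beyond about 50% at 5 µM, limit read from the data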
CYP2C19 inhib – blockers of cytochrome P450 2C19 activity – biochemical, luminescence, ADME assay, primary screen; CYP2C19 Supersomes, luciferin-H EGE luminescence, 30 min; inhibition, % at 5 µM; hit rate 21% among 96,000; AID 778, 2007;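 active = CYP2C19 inhibition above a set limit at 5 µM in the primary screen, cut at about 50% in these data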;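 also: plate controls were negative control wells for no effect and 2.5 mM tranylcypromine positive control for full effect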
Active calls of the source: *; . = no result shown. This is a sample that favours compounds with a hit; in the whole collection about 31% have one here.

SMILES | PLAP act | CYP2C19 activ | CYP2C9 activ | CYP2C9 inhib | CYP2C19 inhib
COC(=O)CSc1nc2ccc(C)cc2[nH]1 | 1.1 | 1 | 1 | -3 | 4
CCC(=O)Nc1ccc2nc(C)n(CC(=O)Nc3ccccc3)c(=O)c2c1 | 1.1 | 0.7 | 0.4 | 58* | 28
Cc1c(C(=O)Oc2cccc3ccccc23)cnn1-c1ccccc1 | 1.2 | 0.3 | 0.6 | 40 | 67*
CC1CCc2nc(NC(=O)CN3CCN(c4ccccc4)CC3)sc2C1 (stereo not drawn) | 1.1 | 0.9 | 0.9 | 8 | 8
O=C(CSc1ncn[nH]1)NCCOc1ccccc1 | 0.9 | 0.6 | 0.9 | 11 | 39
CN(C)c1cccc(C(=O)Nc2ccc3nc4n(c(=O)c3c2)CCCCC4)c1 | 1.3 | 0.2 | 0.2 | 76* | 76*
COc1ccc2c(C(=O)CN3CCC(C)CC3)c[nH]c2c1 | 0.7 | 0.9 | 0.9 | 14 | 14
CCCCNC(=O)CC(C(=O)N1CCc2ccccc21)n1ccnc1 (stereo not drawn) | 1.1 | 0.3 | 0.7 | 34 | 74*
Cc1cccc(OCCn2c(CCCO)nc3ccccc32)c1 | 1.6 | 0.1 | 0.3 | 68* | 91*
Cc1c(-c2nnnn2-c2ccc(F)cc2)cnc2cc3c(cc12)OCO3 | 1 | 0.7 | 0.5 | 50 | 30
Cn1ccnc1SCC(=O)Nc1ccc2nc(SCC(=O)NC3CC3)sc2c1 | 0.9 | 0.8 | 0.4 | 62* | 19
Cc1ccc2oc(=O)c3cnn(CC(=O)Nc4ccccc4N4CCN(C)CC4)c3c2c1 | 1.5 | 0.9 | 0.5 | 49 | 9
COc1ccc(NC(=O)O/N=C2/CCCc3ccc(OC)cc32)cc1 | 0.7 | 0.7 | 0.4 | 62* | 34
Cc1ccc(NC(=O)C2CCCN(S(=O)(=O)c3c(C)noc3/C=C/N(C)C)C2)cc1F (stereo not drawn) | 1 | 1 | 0.9 | 15 | 0
Cc1ccc(C)c(OCCn2cc(/C=C(\C#N)C(=O)NCc3cccs3)c3ccccc32)c1 | 0.8 | 0.9 | 0.2 | 78* | 13
Cc1sc2ncnc(SCC(=O)NC(=O)NCc3ccco3)c2c1C | 1.3 | 1.1 | 1 | -2 | -10
CCOC(=O)c1sc2nc(NC(=O)COc3ccccc3)sc2c1C | 1.5 | 0.5 | 0.1 | 86* | 51*
CCNc1nc(NC(C)CC)nc(Oc2ccc(=O)[nH]n2)n1 (stereo not drawn) | 0.9 | 0.5 | 1 | 4 | 50*
O=C(c1cccnc1NCc1ccc(F)cc1)N1CCOCC1 | 1 | 0.9 | 0.9 | 8 | 15
CCC1C(=O)N=C(SCC(=O)Nc2ccc(C(=O)OC)cc2)NC1=O (stereo not drawn) | 1.2 | 0.9 | 0.9 | 11 | 11
Cc1nn(C)cc1C(C(=O)NC1CCCCC1)N(C(=O)Cc1cccs1)c1ccc(C(C)C)cc1 (stereo not drawn) | 1.3 | 0.6 | 0.6 | 41 | 40
O=C(C1CCC1)N1CCc2cc(S(=O)(=O)NC3CCCC3)ccc21 | 0.9 | 0.3 | 0.2 | 83* | 72*
O=C(O)c1cc(S(=O)(=O)Nc2ccc3oc(=O)sc3c2)ccc1O | 1.1 | 0.8 | 0.1 | 85* | 23
CCOC(=O)N1CCN(C(=O)COc2ccc(S(=O)(=O)NC(C)C)cc2)CC1 | 1.2 | 1.1 | 0.8 | 18 | -10
Cc1cccc(NS(=O)(=O)c2ccc(Br)s2)n1 | 1.3 | 0.3 | 0.7 | 31 | 68*
SMILES | PLAP act | CYP2C19 activ | CYP2C9 activ | CYP2C9 inhib | CYP2C19 inhib
CC(CC(=O)O)CC(=O)Nc1ccc(S(N)(=O)=O)cc1 (stereo not drawn) | 0.9 | 1.2 | 1.1 | -14 | -16
O=C(COC(=O)c1ccccc1Cl)Nc1nccs1 | 1 | 0.8 | 0.9 | 11 | 19
Cc1ccc(NC(=O)CSc2nc3ccccc3c3nc(CCc4c(C)n[nH]c4C)nn23)cc1F | 1.6 | 1 | 0.4 | 56* | -2
COC(=O)CSc1nc(-c2ccccc2)cc(-c2ccco2)c1C#N | 1.5 | 0.5 | 0.1 | 89* | 49
Cn1c(-c2ccc(F)cc2)cnc1SCC(=O)Nc1ccccc1N1CCOCC1 | 0.9 | 0.3 | 0.5 | 46 | 68*
CCOC(=O)N1CCC(NC(=O)C2CCN(S(=O)(=O)c3cccs3)CC2)CC1 | 1.4 | 0.9 | 0.8 | 22 | 9
COC(=O)c1sc(NC(=O)c2cc3c(s2)CCCC3)nc1C | 0.9 | 0.9 | 1 | 0 | 11
COC(=O)c1ccccc1NC(=O)C1CC(c2ccc(F)cc2)=NO1 (stereo not drawn) | 0.9 | 0.7 | 1.5 | -50 | 34
Cc1ccc(C)c(/C(O)=C2/C(=O)C(=O)N(CCN3CCOCC3)C2c2ccco2)c1 (stereo not drawn) | 1.3 | 1 | 1.2 | -20 | -1
COc1ccc(CCn2c(=O)[nH]c3cc(C(=O)NCCN4CCOCC4)ccc3c2=O)cc1OC | 1.4 | 1.2 | 0.6 | 42 | -19
Cc1sc2nc(CN3CCOCC3)nc(NCCc3ccccc3)c2c1C | 1.7 | 0.6 | 0.1 | 90* | 40
CCOc1cc(CNCc2ccncc2)cc(Br)c1OCc1ccc(F)cc1 | 1.6 | 0.2 | 0.1 | 91* | 80*
CCOc1cc(NC(=O)c2cnccn2)c(OCC)cc1NC(=O)c1ccc(OC)cc1 | 1 | 0.8 | 0.9 | 14 | 22
CCCCc1ccc(NC(=O)c2c(C)noc2C)cc1 | 2* | 0.9 | 0.8 | 17 | 10
S=c1[nH]nc(COc2ccc3c(c2)OCO3)n1-c1ccccc1 | 0.9 | 0.5 | 1 | -3 | 45
Cc1ccc(S(=O)(=O)c2c(N)n(Cc3ccco3)c3nc4ccccc4nc23)cc1C | 1.5 | 0.5 | 0.4 | 65* | 54*
Cn1c(=O)c2c(nc(CN3CCN(C(=O)c4ccco4)CC3)n2Cc2ccc(Cl)cc2)n(C)c1=O | 1.3 | 0.9 | 0.8 | 23 | 12
COc1ccc(C2SCCN2S(=O)(=O)c2ccc(NC(C)=O)cc2)cc1 (stereo not drawn) | 1 | 0.5 | 0.6 | 43 | 55*
CCOC(=O)c1cc(C)n(Cc2ccccc2)c1C | 1 | 0.3 | 0.5 | 50* | 65*
O=C(Nc1ccc(N2CCN(C(=O)c3ccco3)CC2)cc1)C(c1ccccc1)c1ccccc1 | 2.5* | 0.1 | 0.4 | 61* | 86*
CCN(CC)C(=O)Cn1cnc([N+](=O)[O-])n1 | 0.9 | 1 | 1.1 | -8 | -5
Cc1ccc(NC(=O)C(C)N2C(=O)C3C4CC(C(Br)C4Br)C3C2=O)cc1 (stereo not drawn) | 1 | 0.5 | 0.7 | 29 | 47
CCN1C(=O)c2cccc3c(NC(=O)c4ccc(OC)c(OC)c4)ccc1c23 | 1.4 | 0.4 | 0.3 | 66* | 56*
CCN(CC)c1ccc(C2CC(=O)Nc3cc(OC)c(OC)cc32)cc1 (stereo not drawn) | 1.1 | 0.6 | 0.6 | 39 | 39
CCOC(=O)C1=C(CNCc2ccc(C)cc2)NC(=O)NC1c1cc(C)ccc1C (stereo not drawn) | 1.6 | 0.5 | 0.5 | 55* | 47
N#Cc1c(SCC(N)=O)nc2c(c1-c1ccc(O)cc1)CCCC2 | 1.1 | 1.1 | 1.3 | -32 | -7
Cc1ccc(NC(=O)C(C)N2C(=O)c3ccccc3C2=O)cc1 (stereo not drawn) | 0.9 | 0.6 | 0.8 | 24 | 41
COCCCNC(=O)c1ccc2nc3ccccc3c(=O)n2c1 | 1 | 0.8 | 0.8 | 23 | 24

From PubChem
